# Bioassay records (PubChem BioAssay)
# The list is not random: actives were taken first. Their share in the collection is about 2.4%.
# Pol beta inh-1: blocks human DNA polymerase beta activity; P06746; Pol beta primer extension/strand displacement, fluorescence kinetic; 1.3% of 340,000 active; Potency, µM (doses to about 114 µM), hits mostly inhibitors
#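 Preincubation: enzyme (10 nM) with compound, 15 min, RT. Reaction: substrate added to 50 nM final. Reads: 0 and 10 min. Analysis: normalized, Hill fit.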
# POLI inh: inhibitors of human DNA polymerase iota; Q9UNA4; Pol iota fluorescent replication assay, 10 min; Potency, µM (series often up to 115 µM), actives largely listed as inhibitors; 1% of 390,000 active; AID 588590
# Target sequence (Q9UNA4 whole entry, looked up): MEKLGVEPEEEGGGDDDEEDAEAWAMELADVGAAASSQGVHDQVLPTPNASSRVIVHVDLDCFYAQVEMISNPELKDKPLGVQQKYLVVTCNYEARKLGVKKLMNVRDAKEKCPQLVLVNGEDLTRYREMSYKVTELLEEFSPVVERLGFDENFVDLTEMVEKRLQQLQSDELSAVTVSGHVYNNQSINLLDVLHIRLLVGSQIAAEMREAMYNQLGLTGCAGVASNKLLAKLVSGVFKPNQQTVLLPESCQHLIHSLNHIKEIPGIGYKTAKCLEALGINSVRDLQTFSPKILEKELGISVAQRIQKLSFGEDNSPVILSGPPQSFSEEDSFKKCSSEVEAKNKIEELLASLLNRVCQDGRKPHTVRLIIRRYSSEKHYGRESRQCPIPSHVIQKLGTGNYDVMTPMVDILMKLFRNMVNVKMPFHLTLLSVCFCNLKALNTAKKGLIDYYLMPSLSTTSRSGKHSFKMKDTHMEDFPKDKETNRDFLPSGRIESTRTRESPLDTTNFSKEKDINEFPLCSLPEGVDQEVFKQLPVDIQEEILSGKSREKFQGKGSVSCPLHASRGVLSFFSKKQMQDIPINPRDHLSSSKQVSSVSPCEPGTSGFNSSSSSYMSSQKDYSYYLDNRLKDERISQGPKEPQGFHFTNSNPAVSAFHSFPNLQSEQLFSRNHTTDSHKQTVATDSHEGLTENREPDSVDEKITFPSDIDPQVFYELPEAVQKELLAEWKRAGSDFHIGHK
#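 Fluorescent replication assay read twice, at 0 min and 10 min after adding 50 nM (final) substrate. Enzyme (10 nM) and compounds were first incubated 15 min at room temperature; enzyme-free buffer wells were negative controls.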
# POLK inh: inhibitors of human DNA polymerase kappa; Q9UBT6; purified Pol kappa, fluorescent DNA synthesis assay, 10 min; Potency, µM (titrated, usually from 107 µM), most hits filed as inhibitors; 0.53% of 400,000 active; AID 588579
#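 Kinetic fluorescence screen: compound preincubated 15 min RT with 10 nM enzyme; 50 nM substrate (final) initiates; reads at 0/10 min.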
# L3MBTL1 inh: inhibitors of human L3MBTL1; Q9Y468; AlphaScreen L3MBTL1–H3K9me1 peptide binding; Potency, µM (top dose mostly 57.1 µM), hits mostly inhibitors; 0.66% of 230,000 active; also: nearly all actives have a fitted effect of over 60% in size
#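 Read-out is AlphaScreen signal from streptavidin donor and nickel chelate acceptor beads (10 ug/mL final each) bridging L3MBTL1 (50 nM) and biotinylated K9-monomethylated H3(1-15) peptide (75 nM), after 30 min compound exposure at room temperature.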
# POLH inh: inhibitors of human DNA polymerase eta | Q9Y253 | recombinant Pol eta, fluorescent DNA replication assay | Potency, µM (top dose mostly 114 µM), usual class: inhibitors | 1.2% of 390,000 active | AID 588591
#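 Pol eta (10 nM) was preincubated with compounds for 15 min at room temperature, after which fluorescent replication substrate (50 nM final) was added to start the reaction. Fluorescence was read kinetically at 0 and 10 min.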
# Pol beta inh-2: Human Pol beta inhibitor hit validation | AID 540280 | shares compounds with Pol beta inh-1 | 87% of 250 active | Pol beta primer extension/strand displacement, fluorescence kinetic | Potency, µM, most hits filed as inhibitors; calls by dose curve
# Klenow inh: Klenow polymerase inhibition, pol beta selectivity check; shares compounds with Pol beta inh-1; Klenow exo- polymerase counter-screen, fluorescent DNA substrate; activity change, negative = inhibition, % at 57.1 µM; 250 tested, under 10 active; AID 540300
# HIV RT inh: HIV-1 RT inhibition, pol beta selectivity check; 250 tested, under 10 active; shares compounds with Pol beta inh-1; AID 540301; activity % (negative = inhibition, positive = activation), % at 57.1 µM; HIV-1 RT polymerase activity, counter-screen
# POLB valid: DNA polymerase beta inhibition, radiolabeled validation; shares compounds with Pol beta inh-1; radiolabeled primer extension gel assay, phosphorimager; inhibition, % at 10 µM; 91% of 110 active; AID 540325;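 active = inhibition at 10 µM of 30% or more; inconclusive = no clear call, values can overlap the other calls; inactive = inhibition at 10 µM under 30%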
# A number is an active result; – = inactive; ? = inconclusive; · = no result given; [ ] = dose if it differs, or a comment. Unless noted, calls follow the shape of the dose curve; as a rule, active = well fitted curve in the direction sought with a large enough effect; inconclusive = small, poorly fitted or top-dose-only effect, or another doubt; inactive = no such curve, though single readings can be large; an effect the other way counts as inactive or inconclusive.
SMILES,Pol beta inh-1,POLI inh,POLK inh,L3MBTL1 inh,POLH inh,others
CCC(=O)CC,·,·,–,·,·,
CCn1c2c(c(=O)n3ncc(C(=O)N4CCN(c5ccc(C(C)=O)cc5)CC4)c13)CN(Cc1ccc(OC)cc1)CC2,?,?,–,·,89µM,
O=C(OC1CCCCC1)c1ccc2c(c1)C1C=CCC1C(C(=O)O)N2 (configuration not stated),2.2µM,·,·,3.2µM,·,
Cc1ccc(C(=O)Oc2ccc(C(=O)COC(=O)C3CC(=O)N(Cc4ccco4)C3)cc2)cc1 (configuration not stated),16µM,4.5µM,45µM,?,13µM,Pol beta inh-2=14;Klenow inh=–;HIV RT inh=–
CCN(CC)C(=O)Cn1c(SCCOc2ccc(Cl)cc2)nc2ccccc21,–,–,–,·,–,
CC1N(C)c2cc(NC(=O)c3ccco3)ccc2C1(C)C (configuration not stated),20µM,?,?,–,?,Pol beta inh-2=?;Klenow inh=–;HIV RT inh=–
O=[N+]([O-])c1ccc2nc(SCc3cn4ccccc4n3)[nH]c2c1,–,–,–,–,?,
COc1cccc2cc(C(=O)N3CCN(C(=O)c4ccco4)CC3)c(=O)oc12,–,–,–,–,–,
O=C(c1nc2ccc(Cl)cn2c1CN1CCCC1)N1CCc2ccccc2C1,?,18µM,?,·,32µM,
CCn1c(=NC(=O)c2ccc(N3C(=O)CCC3=O)cc2)sc2c(OC)ccc(OC)c21,10µM,16µM,?,·,?,Pol beta inh-2=?;Klenow inh=–;HIV RT inh=–;POLB valid=98
CCCc1nnc(NC(=O)c2nc(SCC)ncc2Cl)s1,–,–,–,·,–,
CC(C)c1ccc(NC(=O)c2cnc3sc(N4CCCC4)nn3c2=O)cc1,–,–,–,·,–,
Cc1ccc2nc(NC(=O)CSc3nccn3Cc3ccc(F)cc3)sc2c1,–,–,–,·,–,
CCOC(=O)CN1C(=O)S/C(=C/c2ccc(N3CCCCC3)o2)C1=O,–,–,–,–,–,
CCc1nn2c(=O)cc(COC(=O)C(CC)c3ccccc3)nc2s1 (configuration not stated),–,–,–,·,–,
COc1cc(/C=C2\SC(=Nc3ccc(O)cc3)NC2=O)cc(OC)c1O,–,?,–,·,–,
CC=C1COC(C(=O)NCCOCCO)(C(F)(F)F)C=C1C=C(C)C (configuration not stated),·,–,–,·,·,
CCOC(=O)Cc1csc(NC(=O)c2sc3nc4ccc(CC)cc4cc3c2N)n1,5.6µM,79µM,–,?,?,Pol beta inh-2=28;Klenow inh=–;HIV RT inh=–;POLB valid=85
CCc1ccc2occ(CC(=O)Nc3c(C(=O)c4ccccc4)oc4ccccc34)c2c1,–,–,–,·,–,
CCOc1ccccc1NC(=O)C1CCN(S(=O)(=O)c2cccc3nonc23)CC1,–,–,–,·,–,
CSC1=N/C(=C\c2ccc(C)s2)C(=O)S1,–,–,–,–,–,
O=C(COC(=O)C1CC(=O)N(Cc2ccco2)C1)c1ccc(OC(=O)c2ccco2)cc1 (configuration not stated),7.1µM,18µM,32µM,18µM,3.2µM,Pol beta inh-2=8.9;Klenow inh=–;HIV RT inh=?
CCN(c1ccccc1)S(=O)(=O)c1ccc(NC(=O)c2nc(SC)ncc2Cl)cc1,–,–,–,·,–,
CCOc1ccc(C(=O)Nc2ccc(NC(=O)c3ccccc3)c(C)c2)cc1[N+](=O)[O-],20µM,–,–,–,–,Pol beta inh-2=18;Klenow inh=–;HIV RT inh=–
CCCCCC(=O)Cc1cc(O)cc2c1C(=O)Oc1cc(O)c(C(=O)O)c(CCCCC)c1O2,44.7µM,70.8µM,79.4µM,·,17.8µM,
SMILES,Pol beta inh-1,POLI inh,POLK inh,L3MBTL1 inh,POLH inh,others
COc1ccc(-c2noc(-c3ccc(NCCc4ccccc4)c([N+](=O)[O-])c3)n2)cc1,–,–,–,·,–,
O=C(CSc1ccc(-c2ccco2)nn1)c1ccc(F)cc1,?,14µM,32µM,–,?,
CN(C)S(=O)(=O)c1cccc(NC(=S)N/N=C/c2cc(Br)ccc2O)c1,–,–,–,10µM,–,
Cc1ccc(S/C=C\C(=O)c2ccccc2)cc1,–,79µM,–,·,–,
COc1ccc(CNC(=O)CC2N=C3c4ccccc4N=C(SCC(=O)Nc4ccc(C(C)C)cc4)N3C2=O)cc1 (configuration not stated),–,–,–,·,–,
O=C(OCc1cc(=O)n2c(n1)sc1ccccc12)c1ccc2c(=O)n3c(nc2c1)CCC3,10µM,?,?,?,?,Pol beta inh-2=13;Klenow inh=–;HIV RT inh=–
O=C(NCc1ccccn1)c1coc(=O)c(Br)c1,?,–,–,14µM,–,
CCc1ccccc1NC(=O)CN1CCCN(Cc2cc(C)ccc2C)S1(=O)=O,–,–,–,·,–,
Cc1ccc([N+](=O)[O-])cc1S(=O)(=O)Nc1ccc(C(=O)NCC2CCCO2)cc1 (configuration not stated),·,?,–,–,79.4µM,
Cc1cc2c(s1)c1cnn(CC(=O)N3CCOCC3)c(=O)c1n2C,·,–,–,·,·,
COC(=O)c1ccc(CSc2nc3scc(-c4cccs4)c3c(=O)[nH]2)o1,20µM,?,?,?,?,Pol beta inh-2=32;Klenow inh=–;HIV RT inh=–;POLB valid=98
CO/N=C(\C(=O)N[C@@H]1C(=O)N2C(C(=O)O)=C(CSc3nc(=O)c(O)nn3C)CSC12)c1csc(N)n1 (some centres not stated),14.1µM,25.1µM,?,·,11.2µM,
CCOC1=C/C(=C/c2c(N)n3oc(C)cc3nc2=O)C=CC1=O,–,·,·,·,·,
CC1Cc2cc(/C=C3/SC(=S)NC3=O)ccc2O1 (configuration not stated),–,–,–,·,–,
NS(=O)(=O)c1ccc(NC(=O)c2ccc(-c3ccccc3)cc2)cc1,14µM,?,?,–,?,Pol beta inh-2=16;Klenow inh=–;HIV RT inh=–
O=C(c1ccc2nc(-c3ccco3)c(-c3ccco3)nc2c1)N1CCN(c2ccccc2)CC1,11µM,?,–,?,–,
Cc1ccc2c(CC(=O)NNC(=O)c3ccccc3O)coc2c1,·,45µM,–,–,?,
Brc1cc(Br)c[n+](CCc2ccccc2)c1,·,–,–,·,·,
